We go through 13 molecules from PubChem BioAssay.

The source made the active and inactive calls. Unless noted, no rule for the calls is given here.

A short description of experiment [1]: resazurin metabolic signal in HepG2 cells – cell-based, resazurin fluorescence, 24 h, PK04 Diversity Set, profiling panel (AID 1172). Also: test concentration not given here. Conditions: HepG2 viability, higher = more signal.
The nature of experiment [2]: budding yeast growth changes without added modifier – OD600, strain BY4716, 24 h, basal condition, primary screen (AID 1173). Particulars: S. cerevisiae BY4716 growth, OD600, 24 h; higher = more signal, called active from +8 up or from −8 down.
A short description of experiment [3]: viability profiling in MM1S myeloma cells – cell-based, resazurin fluorescence, basal, 24 h, PK04 Diversity Set, profiling panel (AID 1174).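 Also: MM1S multiple myeloma cell line; test concentration not given here.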 Conditions: higher = more signal, called active from +8 up or from −8 down.
Experiment [4] has as its target Dihydroorotate dehydrogenase (quinone), mitochondrial (Plasmodium falciparum (isolate 3D7)) (UniProt Q08210). Nature of the experiment: inhibition of P. falciparum DHODH – biochemical, C-terminal His tag, absorbance 600 nm, primary screen (AID 1175).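 Also: recombinant parasite enzyme with a five histidine tag at its C terminus; test concentration not given here.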 Conditions: PfDHODH enzyme, DCIP absorbance 600 nm; higher = more signal, called active from +8 up or from −8 down.
The nature of experiment [5]: inhibition of PAO1 biofilm formation – strain PAO1, LB-PBS medium, absorbance 600 nm, primary screen (AID 1176). Also: test concentration not given here. Particulars: P. aeruginosa PAO1 growth/biofilm, A600, 12 h; higher = more signal.
Experiment [6] can be described thus: growth modulation of vineyard yeast isolate – strain RM11-1a, OD600, basal, 24 h, primary screen (AID 1177).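 Also: cultures grown under basal conditions with no added stressor; test concentration not given here.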 Conditions: S. cerevisiae RM11-1a growth, OD600, 24 h; higher = more signal, called active from +8 up or from −8 down.
Experiment [7] can be described thus: growth of efflux-deficient E. coli DRC39 – strain DRC39, OD650, 24 h, E. coli filamentation inducers, primary screen (AID 1178).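 Also: growth measured as culture turbidity by optical density at 650 nm; test concentration not given here.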 Particulars: E. coli DRC39 acrAB, higher = more signal, called active from +8 up or from −8 down.
Experiment [8] in a line: growth of efflux-deficient E. coli DRC39 – strain DRC39, OD650, 48 h, E. coli filamentation inducers, primary screen (AID 1179).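 Also: screen aims at cell division blockers that make cells filament.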 Particulars: E. coli DRC39 delta-acrAB growth, higher = more signal, called active from +8 up or from −8 down.
Experiment [9] in a line: viability profiling in RPMI8226 myeloma cells – cell-based, resazurin fluorescence, basal, 24 h, PK04 Diversity Set, profiling panel (AID 1180).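 Also: RPMI8826 multiple myeloma cell line at 5000 cells per well; test concentration not given here.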 Particulars: higher = more signal.
Experiment [10] has as its target E3 ubiquitin-protein ligase XIAP (Homo sapiens) (UniProt P98170). Nature of the experiment: small molecules binding XIAP protein – biophysical, small-molecule microarray, fluorescence 635 nm, primary screen (AID 1181).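 Also: score merges 667 nm emission and signal to noise over triplicate slides.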 Particulars: higher = more signal.

Chain of E3 ubiquitin-protein ligase XIAP (Homo sapiens) (P98170 whole entry, looked up): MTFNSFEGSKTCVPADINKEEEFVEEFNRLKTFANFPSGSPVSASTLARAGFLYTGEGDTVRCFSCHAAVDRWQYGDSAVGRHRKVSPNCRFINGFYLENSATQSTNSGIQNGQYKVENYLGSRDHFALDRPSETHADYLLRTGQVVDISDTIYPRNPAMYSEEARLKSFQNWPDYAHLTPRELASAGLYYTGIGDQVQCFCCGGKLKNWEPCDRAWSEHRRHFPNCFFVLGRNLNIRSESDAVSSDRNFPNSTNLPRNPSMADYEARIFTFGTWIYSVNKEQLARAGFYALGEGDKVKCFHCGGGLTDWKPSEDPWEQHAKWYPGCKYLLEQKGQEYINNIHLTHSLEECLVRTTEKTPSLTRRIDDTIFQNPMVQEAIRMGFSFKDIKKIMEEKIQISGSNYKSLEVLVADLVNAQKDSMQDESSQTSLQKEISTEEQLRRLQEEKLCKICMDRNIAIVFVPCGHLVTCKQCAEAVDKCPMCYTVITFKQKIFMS
Chain of Dihydroorotate dehydrogenase (quinone), mitochondrial (Plasmodium falciparum (isolate 3D7)) (Q08210 whole entry, looked up): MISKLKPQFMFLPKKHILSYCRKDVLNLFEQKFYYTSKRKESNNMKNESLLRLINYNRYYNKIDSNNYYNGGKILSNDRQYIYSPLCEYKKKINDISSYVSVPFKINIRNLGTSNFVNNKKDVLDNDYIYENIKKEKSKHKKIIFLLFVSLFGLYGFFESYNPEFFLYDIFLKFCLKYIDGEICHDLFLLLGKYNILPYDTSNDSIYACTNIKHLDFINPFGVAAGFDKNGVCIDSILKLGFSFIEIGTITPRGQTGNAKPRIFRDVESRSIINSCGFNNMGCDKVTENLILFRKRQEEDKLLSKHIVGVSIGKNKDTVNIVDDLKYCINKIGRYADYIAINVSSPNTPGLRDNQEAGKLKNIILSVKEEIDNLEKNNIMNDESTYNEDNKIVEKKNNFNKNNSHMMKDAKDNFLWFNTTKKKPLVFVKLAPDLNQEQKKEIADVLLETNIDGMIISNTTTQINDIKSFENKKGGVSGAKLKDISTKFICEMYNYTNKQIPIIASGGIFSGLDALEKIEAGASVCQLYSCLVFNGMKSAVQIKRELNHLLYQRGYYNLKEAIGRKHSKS

For `CC(C)(C)N1C(=O)[C@H]2[C@H]3[C@H](O)[C@H](O)CC(=NO[C@@H]4O[C@H](CO)[C@@H](O)[C@H](O)[C@H]4O)[C@H]3CC[C@H]2C1=O`, the z-score was -0.849 in experiment [1]; -1.3 (inactive) in experiment [2]; -0.623 (inactive) in experiment [3]; 1.15 (inactive) in experiment [5]; 0.339 (inactive) in experiment [6]; -0.341 (inactive) in experiment [7]. For the same molecule, the z-score is -1.45 (inactive) in [8] and -0.817 in experiment [9]. The composite z-score in experiment [4] is -0.982 (inactive); in [10], -0.142.
Take `CC(C)CON=C1C[C@@H](O)[C@@H](O)[C@@H]2[C@@H]3C(=O)N(c4cccc(Oc5ccccc5)c4)C(=O)[C@@H]3CC[C@@H]12`: the z-score in experiment [1] was -0.271; in [2], -1.81 (inactive); in experiment [3], -1.5 (inactive); in experiment [5] it was 0.659 (inactive); in experiment [6] it was -1.86 (inactive); in [7], -0.321 (inactive). Further, the results for the z-score in [8] and in experiment [9] were -0.791 (inactive) and -0.0778, respectively. Also, the composite z-score in experiment [4] was -1.71 (inactive); in experiment [10] it was 0.125.
Take `CCCCC#C[C@@H]1C=C[C@H](Oc2ccc(C(=O)OC)cc2)[C@@H](COC(=O)OCC)O1`: the z-score in experiment [1] was 0.257; in experiment [2], -4.46 (inactive); in experiment [3], -1.6 (inactive); in experiment [5], 0.472 (inactive); in [6], -0.37 (inactive); in experiment [7], -0.301 (inactive). For the same molecule, the z-score in [8] is -0.0901 (inactive); in experiment [9] it was -1.08. For the same molecule, the composite z-score in experiment [4] is -0.189 (inactive); in experiment [10] it was -0.194.
As to `CCOC(=O)NN=C1C[C@@H](O)[C@@H](O)[C@@H]2[C@@H]3C(=O)N([C@@H](C)c4ccccc4)C(=O)[C@@H]3CC[C@@H]12`, the z-score is 0.13 in experiment [1]; -0.608 (inactive) in [2]; -0.371 (inactive) in experiment [3]; -0.72 (inactive) in experiment [5]; -0.645 (inactive) in experiment [6]; -0.654 (inactive) in [7]. The z-score in [8] was -0.23 (inactive); in experiment [9], -0.436. Besides, the values for the composite z-score in experiment [4] and in experiment [10] were -0.0776 (inactive) and -0.202, respectively.
Regarding `CCOC(=O)[C@H](Cc1ccccc1)NC(=O)OC1CC(CCC2CC(CC)=NO2)OC2(CCCC(COC(=O)NCCC(C)C)O2)C1` (stereo not given in full), the z-score was 0.239 in experiment [1]; 0.633 (inactive) in experiment [2]; 0.264 (inactive) in experiment [3]; 0.226 (inactive) in experiment [5]; 0.136 (inactive) in experiment [6]; 0.347 (inactive) in [7]. The figures for the z-score in experiment [8] and in experiment [9] were 0.205 (inactive) and 0.65, respectively. The composite z-score is -0.133 (inactive) in [4] and -0.22 in experiment [10].
For the molecule `CCOC(=O)NN=C1C[C@@H](O)[C@@H](O)[C@@H]2[C@@H]3C(=O)N(C(C)(C)C)C(=O)[C@@H]3CC[C@H]12`, the z-score in experiment [1] was -1.46; in experiment [2], -0.962 (inactive); in experiment [3], -0.4 (inactive); in [5] it was 0.434 (inactive); in experiment [6] it was 0.179 (inactive); in [7] it was 0.408 (inactive). Further, the z-score in experiment [8] was 0.72 (inactive); in [9], -0.226. The composite z-score in experiment [4] was -0.397 (inactive); in [10], -0.246.
Regarding `CCOC(=O)[C@H](Cc1ccccc1)NC(=O)CCC1CC(OC(=O)NCc2cccc3ccccc23)CC2(CCCC(COC(=O)NCC(c3ccccc3)c3ccccc3)O2)O1` (stereo not given in full), the z-score is 0.812 in [1]; -0.38 (inactive) in experiment [2]; 0.923 (inactive) in experiment [3]; -0.163 (inactive) in experiment [5]; -0.714 (inactive) in experiment [6]; -0.371 (inactive) in [7]. The z-score in experiment [8] was -0.661 (inactive); in experiment [9] it was 1.27. In addition, the composite z-score in experiment [4] was -0.305 (inactive); in experiment [10], 0.0655.
`CCOC(=O)NN=C1C[C@@H](O)[C@@H](O)[C@@H]2[C@@H]3C(=O)N(c4cccc(Oc5ccccc5)c4)C(=O)[C@@H]3CC[C@@H]12`: the z-score was 0.358 in [1]; -0.22 (inactive) in [2]; -0.285 (inactive) in [3]; 0.225 (inactive) in experiment [5]; -0.114 (inactive) in [6]; -0.347 (inactive) in experiment [7]. Also, the z-score in experiment [8] was -1.28 (inactive); in experiment [9], 0.0541. Further, the results for the composite z-score in experiment [4] and in experiment [10] were -0.108 (inactive) and -0.122, respectively.
Turning to `CCOC(=O)[C@H](CC(C)C)NC(=O)CCC1CC(OC(=O)NCc2ccc3c(c2)OCO3)CC2(CCCC(COC(=O)NCc3cccc(C(F)(F)F)c3)O2)O1` (stereo not given in full), the z-score was -0.54 in [1]; 0.3 (inactive) in [2]; 0.639 (inactive) in experiment [3]; -0.0691 (inactive) in [5]; 0.683 (inactive) in [6]; -0.718 (inactive) in [7]. Further, the z-score in experiment [8] was -0.0974 (inactive); in experiment [9], 0.328. The results for the composite z-score in experiment [4] and in [10] were 0.0645 (inactive) and -0.148, respectively.
Consider `CCOC(=O)NN=C1C[C@@H](O)[C@@H](O)[C@@H]2[C@@H]3C(=O)N(c4ccc(F)cc4F)C(=O)[C@@H]3CC[C@@H]12`, for which the z-score in experiment [1] is 1.06; in experiment [2] it was 0.559 (inactive); in experiment [3], 0.514 (inactive); in [5] it was 0.118 (inactive); in [6], 0.916 (inactive); in experiment [7], 0.239 (inactive). Also, the z-score in [8] was -0.559 (inactive); in [9], 0.562. Further, the composite z-score in [4] was -0.0225 (inactive); in [10] it was -0.0663.
On to `CO[C@H]1COC(=O)[C@H](C)NC(=O)CC=C[C@@H](C)[C@H](OC)COC(=O)[C@@H](OCc2ccccc2)C=C[C@@H]1C`, for which the z-score in experiment [1] was 1.15; in experiment [2], -0.479 (inactive); in [3] it was 0.346 (inactive); in [5], -0.838 (inactive); in experiment [6] it was -0.462 (inactive); in experiment [7], 0.575 (inactive). The z-score was 0.2 (inactive) in [8] and 0.323 in [9]. Besides, the composite z-score is 0.234 (inactive) in [4] and -0.142 in experiment [10].
For the molecule `COc1cccc([C@H]2Oc3ccc(OC)cc3C(=NOC[C@@H](O)[C@H]3O[C@@H]4OC(C)(C)O[C@@H]4[C@H]3O)[C@@H]2O)c1`, the z-score in [1] was -0.791; in [2] it was -6.98 (inactive); in experiment [3] it was -1.21 (inactive); in experiment [5] it was 0.56 (inactive); in experiment [6], -0.0039 (inactive); in experiment [7], -0.218 (inactive). The z-score in experiment [8] is 0.0308 (inactive); in experiment [9], -0.687. The composite z-score is 0.474 (inactive) in [4] and 0.0865 in [10].
As to `CC(C)=CCCC(C)=CCON=C1C[C@@H](O)[C@@H](O)[C@@H]2[C@@H]3C(=O)N(Cc4ccccc4)C(=O)[C@@H]3CC[C@@H]12`, the z-score in [1] is 1.42; in [2], -0.404 (inactive); in experiment [3] it was 0.772 (inactive); in experiment [5] it was -0.143 (inactive); in experiment [6], 0.581 (inactive); in [7], 0.593 (inactive). Besides, the z-score is 1.01 (inactive) in [8] and 0.97 in experiment [9]. Moreover, the composite z-score is 0.317 (inactive) in experiment [4] and -0.121 in experiment [10].
